Residue numbers refer to the chain shown, from its start.
Tests used:
Assay in all cases: PBM; 200 nM protein, PBS
Conditions in all cases: dsDNA, one strand shown
[1] = target: T1, SIX6 (Homo sapiens, UniProt O95475 114-200, L167I)
T1 sequence: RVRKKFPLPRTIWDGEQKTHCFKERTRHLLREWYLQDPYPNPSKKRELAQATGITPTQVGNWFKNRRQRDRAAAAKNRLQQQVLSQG

[2] = target: T2, SIX6 (Homo sapiens, UniProt O95475 114-200, L143V)
T2 sequence: T1 sequence with L30V, I54L

[3] = target: T3, SIX6 (Homo sapiens, UniProt O95475 114-200, H141N)
T3 sequence: T1 sequence with H28N, I54L

[4] = target: T4, SIX6 (Homo sapiens, UniProt O95475 114-200, T165P)
T4 sequence: T1 sequence with T52P, I54L

[5] = target: T5, SIX6 (Homo sapiens, UniProt O95475 114-200, L167M)
T5 sequence: T1 sequence with I54M

[6] = target: T6, SIX6 (Homo sapiens, UniProt O95475 114-200, L143M)
T6 sequence: T1 sequence with L30M, I54L

[7] = target: T7, SIX6 (Homo sapiens, UniProt O95475 114-200, L143I)
T7 sequence: T1 sequence with L30I, I54L

[8] = target: T8, SIX6 (Homo sapiens, UniProt O95475 114-200, T165G)
T8 sequence: T1 sequence with T52G, I54L

[9] = target: T9, SIX6 (Homo sapiens, UniProt O95475 114-200, T139Q)
T9 sequence: T1 sequence with T26Q, I54L

[10] = target: T10, SIX6 (Homo sapiens, UniProt O95475 114-200, T165A)
T10 sequence: T1 sequence with T52A, I54L

[11] = target: T11, SIX6 (Homo sapiens, UniProt O95475 114-200, L167V)
T11 sequence: T1 sequence with I54V

[12] = target: T12, SIX6 (Homo sapiens, UniProt O95475 114-200)
T12 sequence: T1 sequence with I54L

[13] = target: T13, SIX6 (Homo sapiens, UniProt O95475 114-200, T165I)
T13 sequence: T1 sequence with T52I, I54L

| Sequence | binding signal [1] | binding signal [2] | binding signal [3] | binding signal [4] | binding signal [5] | binding signal [6] | binding signal [7] | binding signal [8] | binding signal [9] | binding signal [10] | binding signal [11] | binding signal [12] | binding signal [13] |
| --- | --- | --- | --- | --- | --- | --- | --- | --- | --- | --- | --- | --- | --- |
| CAGCGTGC | 9.15 upbm affinity estimate (log intensity, higher = more binding, comparable within an allelic series) | 9.01 upbm affinity estimate (log intensity, higher = more binding, comparable within an allelic series) | 9.08 upbm affinity estimate (log intensity, higher = more binding, comparable within an allelic series) | 9.06 upbm affinity estimate (log intensity, higher = more binding, comparable within an allelic series) | 9.05 upbm affinity estimate (log intensity, higher = more binding, comparable within an allelic series) | 9.23 upbm affinity estimate (log intensity, higher = more binding, comparable within an allelic series) | 9.08 upbm affinity estimate (log intensity, higher = more binding, comparable within an allelic series) | 9.19 upbm affinity estimate (log intensity, higher = more binding, comparable within an allelic series) | 9.15 upbm affinity estimate (log intensity, higher = more binding, comparable within an allelic series) | 9.11 upbm affinity estimate (log intensity, higher = more binding, comparable within an allelic series) | 9.05 upbm affinity estimate (log intensity, higher = more binding, comparable within an allelic series) | 9.14 upbm affinity estimate (log intensity, higher = more binding, comparable within an allelic series) | 9.05 upbm affinity estimate (log intensity, higher = more binding, comparable within an allelic series) |
| CAGGACCG | 9.24 upbm affinity estimate (log intensity, higher = more binding, comparable within an allelic series) | 9.05 upbm affinity estimate (log intensity, higher = more binding, comparable within an allelic series) | 9.24 upbm affinity estimate (log intensity, higher = more binding, comparable within an allelic series) | 9.18 upbm affinity estimate (log intensity, higher = more binding, comparable within an allelic series) | 9.01 upbm affinity estimate (log intensity, higher = more binding, comparable within an allelic series) | 9.2 upbm affinity estimate (log intensity, higher = more binding, comparable within an allelic series) | 9.14 upbm affinity estimate (log intensity, higher = more binding, comparable within an allelic series) | 9.28 upbm affinity estimate (log intensity, higher = more binding, comparable within an allelic series) | 9.23 upbm affinity estimate (log intensity, higher = more binding, comparable within an allelic series) | 9.16 upbm affinity estimate (log intensity, higher = more binding, comparable within an allelic series) | 9.19 upbm affinity estimate (log intensity, higher = more binding, comparable within an allelic series) | 9.17 upbm affinity estimate (log intensity, higher = more binding, comparable within an allelic series) | 9.13 upbm affinity estimate (log intensity, higher = more binding, comparable within an allelic series) |
| ATGATACG | 11.2 upbm affinity estimate (log intensity, higher = more binding, comparable within an allelic series) | 10.3 upbm affinity estimate (log intensity, higher = more binding, comparable within an allelic series) | 11.2 upbm affinity estimate (log intensity, higher = more binding, comparable within an allelic series) | 9.78 upbm affinity estimate (log intensity, higher = more binding, comparable within an allelic series) | 10.6 upbm affinity estimate (log intensity, higher = more binding, comparable within an allelic series) | 11 upbm affinity estimate (log intensity, higher = more binding, comparable within an allelic series) | 10.4 upbm affinity estimate (log intensity, higher = more binding, comparable within an allelic series) | 11.3 upbm affinity estimate (log intensity, higher = more binding, comparable within an allelic series) | 11.2 upbm affinity estimate (log intensity, higher = more binding, comparable within an allelic series) | 11.1 upbm affinity estimate (log intensity, higher = more binding, comparable within an allelic series) | 11 upbm affinity estimate (log intensity, higher = more binding, comparable within an allelic series) | 11 upbm affinity estimate (log intensity, higher = more binding, comparable within an allelic series) | 10.9 upbm affinity estimate (log intensity, higher = more binding, comparable within an allelic series) |
| CCATATCA | 11.1 upbm affinity estimate (log intensity, higher = more binding, comparable within an allelic series) | 10.1 upbm affinity estimate (log intensity, higher = more binding, comparable within an allelic series) | 11.1 upbm affinity estimate (log intensity, higher = more binding, comparable within an allelic series) | 9.48 upbm affinity estimate (log intensity, higher = more binding, comparable within an allelic series) | 10.4 upbm affinity estimate (log intensity, higher = more binding, comparable within an allelic series) | 10.8 upbm affinity estimate (log intensity, higher = more binding, comparable within an allelic series) | 10.2 upbm affinity estimate (log intensity, higher = more binding, comparable within an allelic series) | 11.1 upbm affinity estimate (log intensity, higher = more binding, comparable within an allelic series) | 11 upbm affinity estimate (log intensity, higher = more binding, comparable within an allelic series) | 11 upbm affinity estimate (log intensity, higher = more binding, comparable within an allelic series) | 10.8 upbm affinity estimate (log intensity, higher = more binding, comparable within an allelic series) | 10.9 upbm affinity estimate (log intensity, higher = more binding, comparable within an allelic series) | 10.8 upbm affinity estimate (log intensity, higher = more binding, comparable within an allelic series) |
| ACGATACC | 11.2 upbm affinity estimate (log intensity, higher = more binding, comparable within an allelic series) | 10.3 upbm affinity estimate (log intensity, higher = more binding, comparable within an allelic series) | 11.1 upbm affinity estimate (log intensity, higher = more binding, comparable within an allelic series) | 9.65 upbm affinity estimate (log intensity, higher = more binding, comparable within an allelic series) | 10.6 upbm affinity estimate (log intensity, higher = more binding, comparable within an allelic series) | 11 upbm affinity estimate (log intensity, higher = more binding, comparable within an allelic series) | 10.4 upbm affinity estimate (log intensity, higher = more binding, comparable within an allelic series) | 11.3 upbm affinity estimate (log intensity, higher = more binding, comparable within an allelic series) | 11.4 upbm affinity estimate (log intensity, higher = more binding, comparable within an allelic series) | 11.1 upbm affinity estimate (log intensity, higher = more binding, comparable within an allelic series) | 10.9 upbm affinity estimate (log intensity, higher = more binding, comparable within an allelic series) | 11.1 upbm affinity estimate (log intensity, higher = more binding, comparable within an allelic series) | 11 upbm affinity estimate (log intensity, higher = more binding, comparable within an allelic series) |
| ACTGATAC | 11.3 upbm affinity estimate (log intensity, higher = more binding, comparable within an allelic series) | 10.3 upbm affinity estimate (log intensity, higher = more binding, comparable within an allelic series) | 11.3 upbm affinity estimate (log intensity, higher = more binding, comparable within an allelic series) | 9.79 upbm affinity estimate (log intensity, higher = more binding, comparable within an allelic series) | 10.5 upbm affinity estimate (log intensity, higher = more binding, comparable within an allelic series) | 10.9 upbm affinity estimate (log intensity, higher = more binding, comparable within an allelic series) | 10.4 upbm affinity estimate (log intensity, higher = more binding, comparable within an allelic series) | 11.3 upbm affinity estimate (log intensity, higher = more binding, comparable within an allelic series) | 11.3 upbm affinity estimate (log intensity, higher = more binding, comparable within an allelic series) | 11.2 upbm affinity estimate (log intensity, higher = more binding, comparable within an allelic series) | 10.9 upbm affinity estimate (log intensity, higher = more binding, comparable within an allelic series) | 11 upbm affinity estimate (log intensity, higher = more binding, comparable within an allelic series) | 11 upbm affinity estimate (log intensity, higher = more binding, comparable within an allelic series) |

Source: publication PMC11006913
